High-throughput results (PubChem)
CHX counter: affects cycloheximide protein synthesis inhibition readout, counter-screen; cell reporter, cycloheximide protein synthesis inhibition counterscreen; max response, %; hit rate 12% among 300,000; AID 2314; in the data active means max response mostly above about 13%, no sharp cut-off; inactive means mostly below about 14%; further: read at 38.3 µM for the half of the compounds with a filed dose; 0% is about no effect
Shiga inhibitor: Shiga toxin inhibition; Vero cells, Shiga toxin protein synthesis inhibition reporter; inhibition, % at 38.7 µM; hit rate 9.2% among 290,000; in the data active means inhibition mostly above about 28%, no sharp cut-off; inactive means mostly below about 43%; further: 0% is about no effect
Pf growth 96h: P. falciparum growth inhibition at 96 hours | AID 504834 | P. falciparum luciferase reporter growth, 96 h | Potency, µM (series often up to 28.7 µM), for inactives: top-dose activity change, negative = inhibition, most hits filed as inhibitors | hit rate 6.9% among 320,000; further: potency means the concentration at half of the fitted maximal effect; on the % scale 0 is the no-effect control and ±100 the full control effect
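Luminescence readout: decreased luciferase signal marks inhibited growth of reporter-expressing P. falciparum in infected red cells (2% hematocrit, 0.05% parasitemia final), exposed to compound two generations (96 h, 37 C, 5% CO2).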
Pf growth 48h: P. falciparum growth inhibition at 48 hours (one generation); P. falciparum luciferase growth in erythrocytes, 48 h; Potency, µM (titrated, usually from 28.7 µM), for the others: at the top dose activity change, negative = inhibition, usual class: inhibitors; hit rate 5.9% among 310,000; further: potency means the concentration at half of the fitted maximal effect; on the % scale 0 is the no-effect control and ±100 the full control effect
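Luciferase-expressing P. falciparum in infected erythrocytes (2% hematocrit, 0.1% parasitemia final) in RPMI 1640/0.5% Albumax were exposed to compound for 48 hours at 37 C, 5% CO2; growth read as luminescence.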
* hit, by the source's call; i = inactive; ? = inconclusive; . = not tested or not shown; [ ] = another dose, or the depositor's remark. Shown are actives, neighbours in structure and some others; about 21% of the full set was active somewhere. Unless noted, the call rests on the fitted dose curve; in most records, active means well fitted inhibition curve with a large enough effect; inconclusive means small, poorly fitted or top-dose-only effect, or another doubt; inactive means no such curve, though single readings can be large or run the other way.

SMILES	CHX counter	Shiga inhibitor	Pf growth 96h	Pf growth 48h
CCc1ccccc1NC(=O)CNC(=O)c1ccc(-n2cncn2)c([N+](=O)[O-])c1	.	.	-2.1%	?
Cc1ccc(C(=O)Nc2ccc(S(=O)(=O)N3CCc4ccccc4C3)cc2)o1	-2.5	-5.9	.	13.1µM*
CC1Nc2ncnc(N3CCN(c4ccccn4)CC3)c2N(Cc2ccccc2)C1=O (stereo not given)	.	.	2.62µM*	11.7µM*
C=CCN(CC=C)CCOc1ccc(C)cc1[N+](=O)[O-]	25.6*	70.8*	?	15.1%
O=C(CCn1nnc2ccccc21)Nc1nnc(COc2ccc(F)cc2)s1	-0.6	27.1	9.28µM*	-3.5%
Cc1cccc(NC(=O)c2nc[nH]c2C(=O)N[C@@H](Cc2ccccc2)C(=O)OCc2ccccc2)c1	2.1	-2.5	?	?
O=C(COc1ccc(Br)cc1)NCc1ccccn1	-3.1	9.1	22.6%	.
CC(C)(C)c1ccc(OCCCC(=O)N2CCOCC2)cc1	39.8*	55.1*	-8.1%	17.7%
CCN1CCC[C@H]1CNC(=O)c1cc(S(N)(=O)=O)ccc1OC	-9.6	-8.0	12.9%	2.4%
CCCc1cc(=O)oc2cc(C)cc(OC(C)C(=O)NCc3ccncc3)c12 (stereo not given)	-3.8	10.5	2.94µM*	3.29µM*
Cc1cc(Br)cnc1NC(=S)Nc1ccc(F)cc1F	9.9	-1.9	?	?
CCc1cc(=O)oc2cc(C)cc(OCC(=O)NCc3cccnc3)c12	-4.9	-7.6	?	-1.3%
Cc1nc(NC(=O)c2ccco2)sc1C(=O)O	-6.6	13.2	0.4%	133.5%
CNC(=O)c1ccc(Nc2nnc(-c3ccc(C)c(S(=O)(=O)NCC4CCCO4)c3)c3ccccc23)cc1 (stereo not given)	-1.4	-9.3	?	5.22µM*
c1ccc(SCc2nc3ccccc3[nH]2)cc1	40.7*	162.7*	204.9%	116.9%
COc1cc(C(=O)Nc2nnc(Cc3ccccc3)s2)cc(OC)c1OC	-1.8	-12.7	0.0%	-10.6%[0.00184 µM]
O=C(Nc1cccc(-c2nc3ccccc3s2)c1)c1cccs1	11.7	10.4	?	36.1%
CC(C)CCN1CCN(Cc2ccc(Sc3nncn3C)o2)CC1CCO (stereo not given)	4.5	1.8	?	10.4%
O=C(NCc1ccc(Cl)cc1)C(=O)NCC1OCCN1C(=O)c1ccc(Cl)cc1 (stereo not given)	-6.5	26.0	-24.8%	-22.7%
Cn1c(O)c(C=NCc2ccco2)c(=O)n(C)c1=O	-2.0	-12.2	0.6%	.
O=C(CNC(=O)c1ccc(N2C(=O)c3ccccc3C2=O)cc1)OCC(=O)c1ccc(Cl)cc1	-3.2	-11.7	?	16.8%
CCCCC(=O)Nc1nnc(S(=O)(=O)N(CC)c2ccc(OC)cc2)s1	-0.8	3.2	29.5%	-3.9%
CCN=c1scc(-c2ccc(F)cc2)n1/N=C/c1ccccn1	47.9*	82.1*	-67.5%	139.0%
COc1ccc(/C=N/NC(=O)c2ccc(COCC(F)(F)C(F)F)cc2)cc1	-3.0	-1.4	-12.9%	-8.5%
COc1ccc(OC)c(NC(=O)CSc2nc3n[nH]c(C)c3c(=N)n2-c2cccc(Cl)c2C)c1	24.7*	-2.4	?	?
SMILES	CHX counter	Shiga inhibitor	Pf growth 96h	Pf growth 48h
NC(=O)NCC(c1ccccc1)C1CCCCC1 (stereo not given)	0.6	5.5	2.6%	-5.5%
CC(C)Oc1ccc(C(=O)NC2=NCCS2)cc1	19.6*	57.4	183.1%	467.6%
Cc1ccc(-c2nc3cc(N)ccc3o2)cc1	24.7*	68.0*	.	123.7%
C=CCSc1nnc(NC(=O)c2cccc(S(=O)(=O)N(C)c3ccccc3)c2)s1	2.6	7.2	-20.6%	20.1%
c1cnc2ccc(C(c3nnnn3C3CCCC3)N3CCN(c4nc5ccccc5s4)CC3)cc2c1 (stereo not given)	28.9	12.7	1.4%	5.22µM*
CC(C)C[C@@]12C(=O)N(c3cccc(Cl)c3)C(=O)N1[C@H](c1ccc(F)cc1)[C@@H]1C(=O)N(C3CCCCC3)C(=O)[C@@H]12	.	.	?	4.15µM*
COc1cccc(/C=C2\Sc3ccc(C(=O)NCc4cccnc4)cc3N(C)C2=O)c1	5.4	-11.3	19.2%	?
Cc1ccc(OCCNC(=O)c2ccco2)cc1C	16.7*	73.7*	?	-6.5%
CCOC(=O)c1cccc(C2=CC(=O)C[C@H](c3ccc(Cl)cc3)C2)c1	.	.	?	13.1µM*
O=c1[nH]cnc2sc3c(c12)CCN(Cc1ccccc1)C3	-4.2	-9.9	-29.0%	0.7%
Cc1cccc(NC(=O)CC2SC(=O)N(c3ccccc3)C2=O)c1 (stereo not given)	10.2	28.5	.	2.7%
O=C(CN1C(=O)c2ccccc2S1(=O)=O)NCc1ccc2c(c1)OCO2	11.4	1.4	9.28µM*	-5.3%
COC(=O)C1Cc2ccccc2CN1S(=O)(=O)c1ccc(F)cc1 (stereo not given)	-0.9	14.6	1.31µM*	-8.1%
CCN(CC(=O)Nc1c(F)cccc1F)C(=O)c1ccc(COc2ccccc2)o1	.	.	2.2%	-17.0%
O=C(NCCC1CCCCN1S(=O)(=O)c1cccs1)C(=O)Nc1cccc(F)c1 (stereo not given)	.	.	8.3%	?
Cc1ccc(-c2cc(C(F)F)nc(N3CCOCC3)n2)cc1	0.8	24.0	?	?
COC(=O)C1=C(C)N(Cc2ccccc2)C(=NCCc2cccnc2)N[C@H]1c1ccc(Br)cc1	-9.5	-12.3	40.8%	7.38µM*
CCCn1c(=O)c2c(nc3n2CCCN3Cc2ccccc2)n(C)c1=O	-1.0	-5.6	13.1µM*	?
Cc1ccc(S(=O)(=O)n2[nH]c(=O)c(CCO)c2C)cc1	1.2	-2.6	?	14.7%
Cc1ccc(NC(=O)NCc2c(C)nn(C)c2C)cc1Cl	26.2*	74.8*	?	225.5%
COc1ccc(CCC(=O)N/N=C(\C)c2ccc3c(c2)OCO3)cc1	0.8	-12.5	?	9.1%
COc1cccc(OCc2cc(C(=O)N(Cc3nccn3C)C(C)C)no2)c1	11.1	-2.2	18.8%	9.2%
CCCCNc1c(-c2ccc(OC)c(SC3CCCCC3)c2)nc2cnccn12	.	.	9.28µM*	10.4µM*
CCc1ccccc1NC(=S)NCCSc1ccc(Cl)cc1	3.1	-4.0	4.15µM*	?
Cc1ccc(C2=NNC(C(O)C(O)C(O)CO)S2)cc1 (stereo not given)	56.7*	60.5*	92.6%	.
SMILES	CHX counter	Shiga inhibitor	Pf growth 96h	Pf growth 48h
CC(=O)c1ccc(NC(=O)COC(=O)c2ccccc2N=Nc2ccc(N(C)C)cc2)cc1	49.5*	99.2*	?	?
Cc1ccccc1-c1nn(-c2ccc(F)cc2F)cc1CNCCN(C)C	-1.9	-4.3	13.1µM*	?
CCOC(=O)C1=C(c2ccccc2)N2CCS(=O)(=O)N=C2S1	-1.0	-2.9	10.4µM*	-1.0%
CN(Cc1ccccc1)c1nc2c(c(=O)n(C)c(=O)n2C)n1CCSc1ncccn1	-3.6	16.1	?	10.4µM*
C[C@H]1NC(=O)[C@@]2(C)[C@@H](c3ccccc3)[C@H]3COc4ccccc4[C@H]3N2C1=O	.	.	1.6%	18.0%
O=C(CSc1nccn1-c1cccc(Cl)c1)NC1CCCC1	-3.3	23.3	-7.5%	-13.1%
CCOC(=O)N1CCN(C(=O)c2ccccc2NC(C)=O)CC1	24.0*	71.9	6.3%	-72.1%
Cc1cc(C)c2nc(C)cc(Nc3ccc(C(=O)N(C)C)cc3)c2c1	-3.2	-14.8	4.1%	?
O=C(NNC(=O)C1CCN(S(=O)(=O)c2ccccc2)CC1)c1ccccc1O	-3.3	-5.3	?	-4.8%
CC(C)CC(N=Cc1c(O)c2ccccc2oc1=O)C(=O)O (stereo not given)	10.0	47.0	20.6%	8.1%
